This is part of a sample that, as a whole, favours compounds with a hit. Of some 83,000 tested, about 20% had one in any assay.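 Growth was measured after 48 h exposure to one concentration of compound in 96-well plates. Values under 10 count as active.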 Values without a mark were called inactive. Activity calls are given as the source filed them.
Assays:
Experiment in all cases: NCI-60 one-dose screen, 48 h (100 = growth as untreated, 0 = no growth, -100 = all killed)
Details in all cases: 10 µM unless noted
EKVX NSCLC = test system: EKVX NSCLC
SN12C renal = test system: SN12C renal
UO-31 renal = test system: UO-31 renal
TK-10 renal = test system: TK-10 renal
ACHN renal = test system: ACHN renal
CAKI-1 renal = test system: CAKI-1 renal
A498 renal = test system: A498 renal
CCRF-CEM leukemia = test system: CCRF-CEM leukemia
MOLT-4 leukemia = test system: MOLT-4 leukemia
SR leukemia = test system: SR leukemia

Structure (SMILES)	growth (EKVX NSCLC)	growth (SN12C renal)	growth (UO-31 renal)	growth (TK-10 renal)	growth (ACHN renal)	growth (CAKI-1 renal)	growth (A498 renal)	growth (CCRF-CEM leukemia)	growth (MOLT-4 leukemia)	growth (SR leukemia)
O=c1cc(-c2ccccc2)oc2cc(OCc3cn(Cc4ccc(F)cc4)nn3)cc(OCc3cn(Cc4ccc(F)cc4)nn3)c12	57.2%	38.7%	3.64% (active)	37.1%	7.3% (active)	54.6%	30.8%	77.5%	83.2%	32.7%
O=C1C(Cl)=C(NCc2ccco2)C(=O)c2ccccc21	110%	90.1%	97.3%	110%	93.8%	93.9%	89.8%	24.4%	91.1%	63.9%
O=c1c(-c2nc3ccccc3[nH]2)cc2ccccc2n1Cc1cn(Cc2ccc(N3CCOCC3)cc2)nn1	89.7%	49.7%	74.8%	92.7%	35.7%	77.3%	92.4%	110%	99%	71.7%
O=C1Nc2ccccc2/C1=C/c1cccs1	73.2%	89.9%	62.2%	134%	86.7%	90.4%	106%	97.2%	102%	121%
O=C(NCc1ccccc1)C1CN(c2ccc(Cl)cc2)N(c2ccc(Cl)cc2)C1=O (stereo not given)	87.8%	91%	55.9%	95.7%	94.7%	75.4%	73.4%	73.4%	64.3%	34.3%
C1CCN(c2nc(N3CCCCC3)nc(N3CCOCC3)n2)CC1	85.4%	96.5%	99.5%	92.1%	116%	85.6%	109%	92.6%	81.5%	89.4%
O=C1Nc2ccccc2/C1=C/c1ccc[nH]1	32.8%	92.7%	61.9%	63.5%	84%	77.4%	88.5%	109%	101%	71.7%
O=S1(=O)N(Cc2ccccc2)[C@@H](Cc2ccccc2)C2O[C@H]2[C@H](Cc2ccccc2)N1Cc1ccccc1 (stereo not given in full)	24%	47.8%	68.1%	71%	41.2%	33.8%	65.4%	29.5%	35.4%	29.6%
CN(CCc1ccccc1)C(=S)N(C(=O)c1ccc([N+](=O)[O-])cc1)c1ccc(Cl)cc1	95.1%	89%	76.8%	76%	106%	85.5%	93.4%	39.6%	43.1%	25%
CN1C(=O)N(C)C2Nn3c(s/c(=C4\C(=O)N(CCc5ccccc5)c5ccccc54)c3=O)=NC21 (stereo not given)	58%	74.3%	62.9%	70.5%	59.3%	49.2%	70.3%	53.1%	70.8%	30.4%
COc1cc(C2C(C#N)=C(N)OC3=C2C(=O)c2ccccc2C3=O)cc(OC)c1O (stereo not given)	78.9%	47.5%	36%	70.1%	41.2%	38.8%	-8.45% (active)	106%	105%	38.1%
O=S(=O)(Nc1ncccn1)c1ccc(NC2Nc3nc4ccccc4nc3S2)cc1 (stereo not given)	90.7%	97.7%	78.5%	109%	98.5%	94%	99.3%	104%	99.7%	102%
COc1ccc(N(C)c2nc(N)nc3sc4c(c23)CCCC4)cc1	61%	24.2%	38.5%	45.1%	26.7%	25.6%	0.565% (active)	9.1% (active)	11.6%	6.49% (active)
CCOC(=O)c1ccc(N=Cc2sc(=O)[nH]c2O)cc1	93.4%	95.3%	83.1%	98.4%	90.3%	88.1%	110%	101%	99.9%	117%
COc1ccc(C2C3=C(COC3=O)N(CCO)c3cc4c(cc32)CCC4)cc1 (stereo not given)	66.7%	95.1%	75.7%	77.9%	67.7%	48%	73.2%	64.3%	45.4%	35.8%
COc1cc2nc(NC3CCCC3)nc(NC3CCN(C(C)C)CC3)c2cc1OC	81.6%	97.3%	79.5%	71.7%	86.9%	98.2%	97.4%	66.4%	54.1%	-1.77% (active)
CS(=O)(=O)Nc1ccc(C(=O)NC(C(=O)NO)c2ccc(-c3cccc(F)c3)cc2)cc1 (stereo not given)	97.4%	75.3%	19.3%	30.3%	58.7%	49.9%	95.6%	95.1%	103%	78.8%
COc1cc(C2CC(c3ccc(Nc4nc(NCCO)nc(N5CCOCC5)n4)cc3)=NN2c2cc(Cl)cc(Cl)c2)cc(OC)c1OC (stereo not given)	55.5%	65.5%	42%	93.3%	47.6%	46.4%	52%	48%	33.2%	23.2%
CN1CCN(Cc2ccc(NC(=O)c3[nH]ncc3Nc3cc(OC4CCCC4)ncn3)cc2)CC1	60.1%	24.9%	25.8%	88.3%	8.8% (active)	19.2%	49.6%	5.67% (active)	5.56% (active)	4.42% (active)
Nc1no[n+]([O-])c1-c1nnc2c(n1)-c1ccccc1C2=O	63.8%	15.6%	37%	151%	16%	72.4%	91%	35.5%	5.49% (active)	3.68% (active)
COC(=O)[C@H](NC(=O)C1(C)CCC[C@]2(C)[C@H]3C[C@H]4C(C(C)C)=C[C@]3(CC[C@@H]12)[C@@H]1C(=O)CCC(=O)[C@@H]14)C(C)C (stereo not given in full)	94.9%	99.8%	90.7%	127%	100%	88.4%	110%	104%	102%	89.7%
COC(=O)/C(CCC=C(C)C)=C1\[C@@H](OC(C)=O)C[C@@]2(C)[C@H]1C[C@@H](O)[C@H]1[C@@]3(C)CC[C@H](NCc4ccccc4)[C@@H](C)[C@@H]3CC[C@@]12C	63%	75.6%	47.5%	111%	79.2%	72.5%	98.1%	50.9%	28.1%	0.245% (active)
O=Cc1cc2ccccc2nc1Nc1nccs1	98.5%	45.5%	31.2%	101%	31.5%	79.5%	81.9%	46.7%	23.4%	33.9%
Cc1cc2c(c(C)c1Cl)C(=O)/C(=C/c1cccc([N+](=O)[O-])c1)O2	98.3%	96.9%	96.2%	129%	107%	91.6%	95.6%	102%	90.5%	85.5%
O=C(Nc1ncc(Cc2cccc(C(F)(F)F)c2)s1)C1COc2ccccc2O1 (stereo not given)	75.5%	88.8%	73.7%	97.1%	97.4%	84.2%	106%	86.7%	80.2%	106%
O=C(/C=C/c1ccc(C(F)(F)F)cc1)c1ccc(Nc2nc(NCCO)nc(Nc3ccc(Cl)cc3)n2)cc1	59.1%	79.1%	59.9%	86.6%	52.2%	68.2%	78.5%	18.2%	20.7%	21.2%

Reference: PubChem BioAssay (NCI)
